Structures are written as SMILES. “And” between values parts separate entries of the source, which are not always exact repeats. Equal entries are not always repeated. The campaign covered roughly 73,000 compounds. About 1,800 (2.5%) were called active. Where a call stands in place of a potency, no number is given. Another 13% or so got no clear call; they are omitted. Many of the other results were omitted from the sample, so actives are more common in it than they were. A number with no mark means an inactive call. Calls follow the shape of the dose curve; as a rule, active = well fitted activation curve with a large enough effect; inconclusive = small, poorly fitted or top-dose-only effect; inactive = no such curve, though single readings can be large or run the other way.
Potency is read from the fitted curve at half-maximal effect.

A short description of the experiment: qHTS Assay for Agonists of the Thyroid Stimulating Hormone Receptor: Activators of Intracellular cAMP Concentrations in Parental HEK 293. Also: nearly all actives have a fitted effect of over 55% in size. Conditions: parental HEK293 CNG cAMP sensor, membrane potential fluorescence; series mostly up to 57.1 µM. The method in brief: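 Parental HEK 293 cells stably expressing a cAMP-gated CNG channel were loaded with membrane potential dye containing 100 uM RO 20-1724 for 60 min. Compound added for 30 min; depolarization read as fluorescence intensity at 590 nm.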
In general terms: Quantitative high-throughput screening tests each substance at several concentrations.
`COc1ccc(NS(=O)(=O)c2ccc(NC(=O)C(C)(C(F)(F)F)C(F)(F)F)cc2)nn1`: the Potency result was “inactive”.

As to `COc1ccc(C(=O)CSc2nnc(COc3ccccc3)n2Cc2ccco2)cc1`, the Potency was 15.8 µM (active).

Regarding `COC(=O)C(C(=O)OC)[C@@H]1CCCC(=O)C1`, the activation was 4.23% [at 11.4 µM].

As for `COc1ccccc1-c1nc(NCCNC(C)=O)c2ccccc2n1`, the Potency result was “inactive”.

As for `c1ccc(-c2cc(-c3nnc4sc(-c5ccccn5)nn34)[nH]n2)cc1`, the Potency is 25.1 µM (active).

Turning to `Cc1ccc(OCC(=O)Nc2ccc(-c3nnc(-c4ccco4)o3)cc2)cc1`, the Potency entry was “inactive”.

Consider `Cc1cccc(CC(=O)Nc2c3c(nn2-c2cccc(Cl)c2)CS(=O)C3)c1` (centres undefined), for which the Potency is 10 µM (active).

Consider `CC(C)C(c1nnnn1Cc1ccccc1)N1CCC(C(N)=O)CC1` (centres undefined), for which the Potency result is “inactive”.

For the molecule `CC12CCC(C(=O)N3CCN(c4ncccn4)CC3)(c3nc4ccccc4nc31)C2(C)C` (centres undefined), the Potency result is “inactive”.

`CN(C(=O)c1ccccn1)c1nnc(-c2ccccn2)s1`: the Potency result is “inactive”.

Regarding `CN1CCC2(CC1)CCN(S(=O)(=O)c1ccccc1)CC2`, the Potency is 3.98 µM (active).

As to `Cc1ccccc1C(=O)O`, the Potency result was “inactive”.

As to `CCC(c1nnnn1C1CCCC1)N1CCN(C(=O)c2ccco2)CC1` (centres undefined), the Potency result is “inactive”.

For the molecule `Cc1ccc(N2CCN(c3ccc(C)cc3)C2c2ccccn2)cc1`, the Potency entry was “inactive”.

Take `CO[C@H]1COC(=O)[C@@H](OCc2ccccc2)/C=C\[C@H](C)[C@@H](OC)COC(=O)[C@H](OCc2ccccc2)/C=C\[C@@H]1C`: the activation is -2.98% [at 11.4 µM].

Turning to `CC(C)NC(=O)CCCn1c(=S)[nH]c2cc3c(cc2c1=O)OCO3`, the Potency result is “inactive”.

Take `O=C(c1cc(C(F)(F)F)cc(C(F)(F)F)c1)N1CCC2(CCCN(c3ccccn3)C2)CC1`: the Potency was 25.1 µM (active).

As to `Cc1nc2nc[nH]n2c(=O)c1NC(=O)c1cccc(OCC(C)C)c1`, the Potency entry was “inactive”.

`O=C(Cn1nc(C(F)(F)F)c2c1CCC2)NCc1ccc(F)cc1`: the Potency entry is “inactive”.

Regarding `CC1(C)S[C@@H]2[C@@H](NC(=O)[C@@H](N)c3ccccc3)C(=O)N2[C@H]1C(=O)O`, the Potency entry is “inactive”.

For the molecule `C=CCOC(=O)C(C(C)=O)C(NC(=O)OC)c1ccccc1` (centres undefined), the activation is 4.24% [at 11.4 µM].

With `COc1cccc([C@H]2Oc3ccc(OC)cc3/C(=N\OCC[C@@H]3C=C[C@H](OC(C)=O)[C@H](COC(C)=O)O3)[C@@H]2O)c1`, the activation was 1.81% [at 11.4 µM].

With `Fc1ccc(-c2nnc3sc(-c4ccc5c(c4)OCO5)nn23)cc1`, the Potency entry is “inactive”.

As for `COC(=O)[C@@]1(Cc2ccc(F)cc2)[C@H]2c3cc(C(=O)N4CCCC4)n(Cc4ccc(OC(F)(F)F)cc4)c3C[C@H]2CN1C(=O)c1ccccc1`, the Potency is 1.58 µM (active).

Regarding `COc1ccc(OCc2cccc(C(=O)N3CCCC3)c2)cc1`, the Potency result is “inactive”.

Regarding `O=C(NCc1ccco1)c1cccn2c(=O)c3cc(Br)ccc3nc12`, the Potency result was “inactive”.

For the molecule `CC(C)N(CCNC(=O)c1ccc(-n2c(=O)c(=O)[nH]c3ccccc32)cc1)C(C)C`, the Potency result is “inactive”.

Consider `CCCCCCCCCCCC(=O)O[C@H](CC(=O)O)C[N+](C)(C)C`, for which the Potency entry is “inactive”.

`Cc1ccccc1NC(=O)c1cnn(-c2ccccc2)c1NC(=O)c1ccco1`: the Potency result was “inactive”.

As to `COc1ccc(C(=O)N2CCC3(CC2)CCN(c2ccccn2)CC3)cc1`, the Potency entry was “inactive”.

For the molecule `Fc1ccc(-c2nnc(CSc3nnc(-c4ccc5c(c4)OCO5)o3)o2)cc1`, the Potency is 25.1 µM (active).

For `COC(=O)C1=C(C)N(Cc2ccccc2)C2=C3C(=O)N(c4ccccc4)C(=O)C3[C@@](O)(C(=O)OC)C(=O)N2C1c1ccccc1` (some centres undefined), the activation is 9.18% [at 11.4 µM] and 2.67% [at 11.4 µM].

Take `Cc1ccc(Cn2c(NC(=O)c3ccco3)nc3ccccc32)cc1`: the Potency is 25.1 µM (active).

With `COc1ccc2c(c1)C(C)=CC(C)(C)N2C(=O)CNCc1ccc2c(c1)OCO2`, the Potency was 25.1 µM (active).

For `Cc1ccc(C(=O)NC2CC(C)(C)NC(C)(C)C2)c(C)c1`, the Potency entry was “inactive”.

`NCCCNCCCCN(CCCN)/[N+]([O-])=N/O`: the Potency entry was “inactive”.

Regarding `O=C(CC1(O)C(=O)N(CN2CCOCC2)c2ccccc21)c1ccccc1` (centres undefined), the Potency entry was “inactive”.

As for `CCCn1c(-c2ccc(F)cc2)nc2c(NCC3CCCN3CC)nc(C)nc21` (centres undefined), the Potency is 15.8 µM (active).

Turning to `COCCCNC(=O)CCc1nc2cccnc2n1Cc1ccc(OC)cc1`, the Potency result was “inactive”.

For `O=C(Nc1ccccc1)N[C@H]1C[C@H](C(=O)O)Nc2cc(Cl)cc(Cl)c21`, the Potency result was “inactive”.

As for `CC(C)(C)c1ccc(OC2C=CC(C#Cc3ccccc3)OC2CO)cc1` (centres undefined), the activation is 12.6% [at 11.4 µM].

For the molecule `COC(=O)[C@@]1(Cc2ccc(F)cc2)[C@H]2c3cc(C(=O)N(C)C)n(CCc4c[nH]c5ccc(OC)cc45)c3C[C@H]2CN1C(=O)c1ccccc1`, the Potency result was “inactive”.

Take `CCCC[C@@H]1C[C@H]1C(NC(=O)c1ccc(-c2ccccc2)cc1)c1ccc(-c2ccccc2)cc1` (some centres undefined): the Potency entry was “inactive”.

For the molecule `CCOC(=O)c1nc(-c2ccc3c(c2)OCO3)[nH]c1C`, the Potency result is “inactive”.

As for `COc1ccccc1Nc1ncnc2c1oc1ccccc12`, the Potency is 31.6 µM (active).

Consider `Cc1ccc(NC(=O)c2cccc(N(C)C)c2)cc1NC(=O)c1ccc(O)cc1`, for which the Potency result is “inactive”.

Regarding `O=C(c1csnn1)N1CCC2(CC1)CN(c1ncccn1)C2`, the Potency result was “inactive”.

Consider `CNc1cc(-c2c(C)noc2C)ncn1`, for which the Potency is 3.98 µM (active).

Consider `Cc1cc(NC(=O)CN2CCCCC2C)nc2c1c(=O)oc1ccccc12` (centres undefined), for which the Potency result is “inactive”.

Regarding `Cc1ccc2c(c1)c1ncnc(N3CCc4ccccc4C3)c1n2C`, the Potency is 25.1 µM (active).

With `CCCC(=O)N1c2ccc(-c3csc(N)n3)cc2CC1C` (centres undefined), the Potency result is “inactive”.

For the molecule `COc1ccc(-c2nc(CS(=O)CC(=O)N3CCc4ccccc4C3)c(C)o2)cc1` (centres undefined), the Potency entry was “inactive”.

Take `Cc1ccc(C(=O)CSc2nnc(Cn3nnc4ccccc43)n2C)cc1`: the Potency entry was “inactive”.

Take `COC(=O)[C@@]1(Cc2ccc(F)cc2)[C@H]2c3cc(C(=O)N4CCCC4)n(C[C@H](O)CO)c3C[C@H]2CN1C(=O)c1ccccc1`: the Potency entry is “inactive”.

Consider `Cn1c(=O)n2n(c1=O)[C@H]1[C@H](O)[C@H]3O[C@H]3C(=O)[C@H]1CC2`, for which the activation was 0.42% [at 11.4 µM].

As for `C#CCC(C(=O)OC)(C(=O)OC)C(C[N+](=O)[O-])c1ccccc1` (centres undefined), the activation was -0.955% [at 11.4 µM].

For `CC(C)N(C(=O)COC(=O)c1ccccc1C(=O)N1CCN(c2ccc(F)cc2)CC1)C(C)C`, the Potency entry was “inactive”.

Regarding `N#CC1=C(N)OC2=C(C(=O)CCC2)C1C1CC=CCC1` (centres undefined), the Potency entry was “inactive”.

As to `CCC(c1nnnn1C1CCCC1)N(Cc1cccs1)Cc1cc2cccc(C)c2[nH]c1=O` (centres undefined), the Potency entry was “inactive”.

As for `O=C(NC(Cc1ccccc1)C(=O)N1CCCC1C(=O)O)c1ccccc1` (centres undefined), the Potency result is “inactive”.

On to `CCOc1ccc(C(CC(=O)O)NC(=O)COc2ccccc2)cc1` (centres undefined), for which the Potency result was “inactive”.

For `COCc1nc2ccccc2n1Cc1ccccc1Br`, the Potency was 31.6 µM (active).

As for `CCOC(=O)N/N=C1/C[C@@H](O)[C@@H](O)[C@@H]2[C@@H]3C(=O)N(CC)C(=O)[C@H]3CC[C@H]12`, the activation was 2.56% [at 11.4 µM].

Consider `CC(C)(C)n1nc2c(c1NC(=O)c1ccc(S(=O)(=O)N3CCCC3)cc1)CS(=O)C2` (centres undefined), for which the Potency entry was “inactive”.

Regarding `O=S(=O)(c1cccs1)N1CCN(Cc2ccccc2)CC1`, the Potency result is “inactive”.

For `COc1ccc(C(=O)NC(=O)CSc2nnc(-c3ccco3)n2-c2ccccc2)cc1`, the Potency entry is “inactive”.

In the case of `N/C(=N\c1nc2ccccc2o1)NC(=O)C(Cc1ccccc1)N1C(=O)c2ccccc2C1=O` (centres undefined), the Potency entry was “inactive”.

With `O=P(O)(CN1CCCCC1)CN1CCCCC1`, the Potency result is “inactive”.

With `O=C(Nc1cccc(F)c1)N1CCC2(CC1)CCN(S(=O)(=O)c1ccccc1)CC2`, the Potency result was “inactive”.

In the case of `CCOC(=O)c1nnn(-c2nc(OC)nc(N(C)C)n2)c1-c1ccccc1`, the Potency result was “inactive”.

Take `Cc1ccc(C(=O)N2CCN(C3CCCCC3)CC2)s1`: the Potency entry is “inactive”.

Take `COc1ccccc1-c1cc(NCc2cccs2)ncn1`: the Potency was 31.6 µM (active).

For the molecule `Cc1ccc(S(=O)(=O)N2CC(=O)Nc3ccccc32)cc1C`, the activation is -6.15% [at 11.4 µM].

As for `CCCOc1ccc(NC(=O)C2CCCNC2=O)cc1` (centres undefined), the Potency entry is “inactive”.

As for `O=C(c1cc(C(F)(F)F)cc(C(F)(F)F)c1)N1CCC2(CCCN(Cc3ccncc3)C2)CC1`, the Potency result was “inactive”.

Consider `O=C(COc1ccc2c3c(c(=O)oc2c1)CCC3)NC1CCCCC1`, for which the Potency entry is “inactive”.

Take `COc1cc2c(cc1OC)C(c1ccc(C)o1)CC(=O)N2` (centres undefined): the Potency result is “inactive”.

Consider `COc1ccc(C)c(Cn2c(-c3nonc3N)nc3ccccc32)c1`, for which the Potency was 25.1 µM (active).

As to `COC(=O)[C@@]1(Cc2ccc(F)cc2)[C@@H]2[C@@H](CC(=O)[C@H]2CC(=O)C(=O)N2CCCC2)CN1C(=O)c1ccccc1`, the Potency entry is “inactive”.

Consider `CC1CN(C2CCCCC2)c2nc3c(c(=O)n(C)c(=O)n3C)n2C1` (centres undefined), for which the Potency result is “inactive”.

With `CN1CCN(c2ccc(NC(=O)COc3ccc(Cl)cc3Cl)cc2)CC1`, the Potency entry was “inactive”.

`COc1ccc(NC(=O)CSc2nnc(-c3cccs3)n2Cc2ccco2)cc1OC`: the Potency result is “inactive”.

In the case of `CCOC(=O)c1[nH]c2c(c1C)C(=O)CC(c1ccc(N(C)C)cc1)C2` (centres undefined), the Potency result is “inactive”.

As to `CCC(c1nnnn1Cc1ccco1)N(Cc1cc2cc(OC)ccc2[nH]c1=O)C1CCCCC1` (centres undefined), the Potency is 10 µM (active).

On to `COC(=O)c1ccc(C2C3=C(Nc4nnnn42)c2ccccc2OC3)cc1` (centres undefined), for which the Potency is 12.6 µM (active).

For `N[C@@H](C(=O)O)c1ccc(P(=O)(O)O)cc1`, the Potency result is “inactive”.

As to `CCCCn1c(SCC(=O)NCC2CCCO2)nc2ccc(N3CCOCC3)cc2c1=O` (centres undefined), the Potency entry is “inactive”.

As to `CC(Sc1nncn1C)C(=O)Nc1ccccc1-c1ccccc1` (centres undefined), the Potency result is “inactive”.

With `COc1ccc(C2C(C(=O)Nc3ccccc3OC)=C(C)Nc3nnnn32)c(OC)c1` (centres undefined), the Potency result was “inactive”.

`CN1CCc2nc(-c3ccccc3)c(-c3ccccc3)cc2C1`: the activation is 0.173% [at 11.4 µM].

`O=C(Nc1cccc(NC(=O)N2CCN(c3ccccc3)CC2)c1)N1CCN(c2ccccc2)CC1`: the Potency result is “inactive”.

Regarding `COCCNc1cc(-c2c(C)noc2C)ncn1`, the Potency result is “inactive”.

Take `O=C1c2ccccc2C(O)N1Cc1ccccc1Cl` (centres undefined): the Potency result is “inactive”.

Turning to `CC1CCN(Cc2nc3c(c(=O)n(C)c(=O)n3C)n2CCc2ccccc2)CC1`, the Potency was 5.01 µM (active).

Values taken from PubChem BioAssay AID938 (National Center for Advancing Translational Sciences (NCATS), 2007).
